The source of these data is PubChem BioAssay AID362 (NMMLSC, 2006).

The structures appear in SMILES notation. Values joined by “and” are separate entries in the source; they are usually repeats but may differ in a detail not shown here. Equal entries are not always repeated. About 60 (1%) of roughly 4,300 compounds were called active.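 How the source made its calls: active means inhibition of labelled peptide binding to the formyl peptide receptor of at least 65%; inactive means the rest.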 The entries come from a sample that favours actives as a whole.

What is called inhibition is the change of the read-out against control, counted positive when it falls.

Chain of fMet-Leu-Phe receptor (Homo sapiens) (P21462 whole entry, looked up): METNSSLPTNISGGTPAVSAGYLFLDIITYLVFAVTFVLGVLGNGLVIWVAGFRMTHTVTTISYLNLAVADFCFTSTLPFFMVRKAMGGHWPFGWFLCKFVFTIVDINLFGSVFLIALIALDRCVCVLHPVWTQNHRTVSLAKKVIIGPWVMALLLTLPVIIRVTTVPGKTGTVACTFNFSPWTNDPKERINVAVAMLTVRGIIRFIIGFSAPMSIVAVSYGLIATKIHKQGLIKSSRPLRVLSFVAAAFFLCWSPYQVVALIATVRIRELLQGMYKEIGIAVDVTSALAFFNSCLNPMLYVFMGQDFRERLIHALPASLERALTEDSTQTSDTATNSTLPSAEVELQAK

This test concerns the target fMet-Leu-Phe receptor (Homo sapiens) (UniProt P21462). The experiment in a line: small-molecule ligands of human FPR – U937-FPR cells, fMLFK-FITC, flow cytometry, primary screen (AID 362).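 On inhibition: plate controls were buffer control wells for no effect and unlabeled fMLFF blocking peptide for full effect; higher means less cell fluorescence so more probe displaced.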 Conditions: fMLFK-FITC displacement; hits give high values, concentration not given here. Background: Flow cytometry measures light scatter and fluorescence of single cells or particles in a stream.
Consider `CC1(C)C2([N+](=O)[O-])CN3CC1([N+](=O)[O-])CN(C2)C3C(O)C(O)C(O)C(O)CO` (centres undefined), for which the inhibition entry was “inactive”.

In the case of `CCOC(=O)C1=C(C)NC2=C(C(=O)C(C(=O)OC)C(C)C2)C1c1ccc(N(C)C)cc1` (centres undefined), the inhibition was 10% (inactive).

Consider `COc1ccccc1C1Nc2c(C(=O)O)cccc2C2C3CCC(C3)C12` (centres undefined), for which the inhibition is 20.9% (inactive).

In the case of `O=C(Nc1nccs1)c1cc(N2C(=O)C3C4CCC(C4)C3C2=O)ccc1Cl` (centres undefined), the inhibition result was “inactive”.

Turning to `CC1(C)CC(=O)C2=C(C1)Nc1[nH]n(-c3ccccc3)c(=O)c1C2c1ccccc1F` (centres undefined), the inhibition was 55.8% (inactive).

Take `Cc1ccc2nc3c(cc(C(=O)NCc4ccco4)c(=N)n3C3CCCC3)c(=O)n2c1`: the inhibition result was “inactive”.

In the case of `CCOC(=O)C(O)(c1ccc(N(CC)C(=O)c2cccc(F)c2)cc1)C(F)(F)F` (centres undefined), the inhibition was 27.9% (inactive).

For `CCOC(=O)c1cc2c(=O)n3ccccc3nc2n(CC(C)C)c1=NC(=O)c1ccccc1OCC`, the inhibition result is “inactive”.

Consider `CCCOCCOC(=O)C1=C(C)NC2=C(C(=O)C(C(=O)OC)C(C)C2)C1c1cccc(OC)c1` (centres undefined), for which the inhibition was 37.6% (inactive).

As to `COc1cc(C2C(C(=O)OC3CCCCC3)=C(C)NC3=C2C(=O)CC(C)(C)C3)cc(Cl)c1O` (centres undefined), the inhibition was 10.9% (inactive).

Turning to `N#CCCN(C(=O)c1cc(Cl)ccc1NS(=O)(=O)c1cccc2nsnc12)C1CCCCC1`, the inhibition is 73% (active).

Regarding `CCOc1cc(C2C(C(=O)OC3CCCC3)=C(C)NC3=C2C(=O)C(C(=O)OC)C(C)C3)ccc1O` (centres undefined), the inhibition was 15.5% (inactive).

For the compound `COc1ccc2c(=O)c(-c3ccccc3OC)c(C(F)(F)F)oc2c1`, the inhibition result is “inactive”.

On to `COc1cccc(C(C2C(=O)CC(C)(C)CC2=O)C2C(=O)CC(C)(C)CC2=O)c1`, for which the inhibition is 53.4% (inactive).

Take `Cc1cc(NC(=O)CSc2nc3ccccc3c(=O)n2CC2CCC(C(=O)NCCc3ccccc3)CC2)no1` (centres undefined): the inhibition result is “inactive”.

With `CSc1nc(OCC(=O)c2ccc(Cl)cc2)c2c3c(sc2n1)CCCC3`, the inhibition result is “inactive”.

For `N#CC1=C(SCC(=O)Nc2ccc(F)cc2)NC(=O)C(C#N)C12CCCCC2` (centres undefined), the inhibition was 15.5% (inactive).

Turning to `CC1CCC(C(C)C)C(OCC(O)CN2CCC(CN3C(=O)c4cccc5cccc(c45)C3=O)CC2)C1` (centres undefined), the inhibition was 93.4% (active).

As for `CCN(CC)CC(=O)N1CCCc2c1c(=O)oc1ccc(OC(C)=O)cc21`, the inhibition entry is “inactive”.

Regarding `C=C(C)Cn1c(SCC(=O)c2ccccc2)nc2c(c1=O)C1(CCCC1)Cc1ccccc1-2`, the inhibition entry is “inactive”.

Turning to `CC1(C)CC(=O)C2=C(C1)c1c(ccc3ccccc13)NC2c1cc([N+](=O)[O-])ccc1N1CCOCC1` (centres undefined), the inhibition is 71.9% (active).

For the compound `CCOc1ccc(C2C(C#N)=C(N)OC3=C2C(=O)CC(C)(C)C3)cc1` (centres undefined), the inhibition was 15.2% (inactive).

Consider `CCOC(=O)c1c(-c2ccc(C)cc2)csc1NC(=O)C1CCCCC1C(=O)O` (centres undefined), for which the inhibition is 15.5% (inactive).

Take `O=C(CCCCCn1c(SCC(=O)NCc2ccccc2)nc2ccccc2c1=O)NCc1ccco1`: the inhibition was 3.6% (inactive).

For `COc1ccc(C2NC(=O)NC(C)=C2C(=O)OC2CCCCCC2)cc1` (centres undefined), the inhibition entry is “inactive”.

With `CCOC(=O)c1cnc2ccc(OC)cc2c1NC1CCCCC1`, the inhibition is 99.3% (active).

In the case of `CCOc1ccccc1C1C2=C(CC(C)(C)CC2=O)Nc2nc(C(F)(F)F)nn21` (centres undefined), the inhibition is 14.1% (inactive).

In the case of `CCOC(=O)C(CC)Oc1ccc2c3c(c(=O)oc2c1C)CCC3` (centres undefined), the inhibition entry is “inactive”.

`CC(C)C1Nc2c(C(=O)O)cccc2C(Nc2ccccc2C(=O)O)C1(C)C` (centres undefined): the inhibition is 65.1% (active) and 89.9% (active).

For `CCOc1ccc(C2C(C(=O)OC3CCCCC3)=C(C)NC3=C2C(=O)CCC3)cc1OC` (centres undefined), the inhibition is 20.2% (inactive).

For the compound `COc1cc(C(C2C(=O)CC(C)(C)CC2=O)C2C(=O)CC(C)(C)CC2=O)ccc1O`, the inhibition was 19.2% (inactive).

With `CCOc1cc2c(C(=O)O)cn(CC(C)C)c(=O)c2cc1OCC`, the inhibition was 70% (active).

As to `CC1(C)CC(=O)C(C(c2ccc3ccccc3c2)C2C(=O)CC(C)(C)CC2=O)C(=O)C1`, the inhibition was 80.9% (active).

With `COc1cc(C2C(C(=O)OC3CCCCC3)=C(C)NC3=C2C(=O)CCC3)cc(Cl)c1O` (centres undefined), the inhibition was 24.3% (inactive).

As for `CCN(CCCNC(=O)Cn1cnc2sc(C)c(S(=O)(=O)N3CCC(C)CC3)c2c1=O)c1cccc(C)c1`, the inhibition entry was “inactive”.

`COCCOC(=O)C1=C(C)NC2=C(C(=O)C(C(=O)OC)C(C)C2)C1c1ccc(N(C)C)cc1` (centres undefined): the inhibition is 64% (inactive).

For `O=c1oc2cc(O)ccc2c2c1CCC2`, the inhibition was 7% (inactive).

Turning to `CC(C)C(C(=O)O)n1c(O)c(C2=c3cc(Br)ccc3=NC2=O)sc1=S` (centres undefined), the inhibition is 95.3% (active).

For `COc1cc(C2C(C(=O)OC3CCCC3)=C(C)NC3=C2C(=O)CC(c2ccc(Cl)cc2)C3)ccc1OC(C)=O` (centres undefined), the inhibition was 8.8% (inactive).
